Laboratory results from the supplement of paper PMC10498489.
About 330 (14%) of roughly 2,300 compounds showed activity.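 How the source made its calls: active = median modified Z-score above 1.96; inactive = 1.96 or below.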 Not all results are given here.

These molecules were tested on HepG2 Srxn1-GFP reporter cells (+30 nM CDDO-Me) (assay: Srxn1-GFP intensity median modified Z-score relative to plate median; higher = stronger NRF2 / oxidative stress reporter activation, active = hit call of the paper). Conditions: 10 µM; exposure time: 24h.
Outline: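 Per-cell cytoplasmic GFP was measured on confocal images of formaldehyde-fixed, Hoechst-stained HepG2 Srxn1-GFP BAC reporter cells, excluding images with fewer than 100 cells. Before this, the cells (20,000 per well, 96-well plates) were co-exposed for 24 h to compound at 10 μM and an NRF2 activator at 30 nM with ≤0.1% DMSO, in three replicate plates. Each value is the median over replicates of the per-plate modified Z-score of GFP intensity. That score was scaled with 1.4826 × median absolute deviation.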

Srxn1-GFP intensity median modified Z-score, inactive:
C=C(C)[C@@H]1CC[C@]2(C)CC[C@]3(C)[C@@H](CCC4[C@@]5(C)CC[C@H](O)C(C)(C)C5CC[C@]43C)C12 (some centres undefined) [euspeclibcmpd1455] -0.31
CC(=O)O[C@@H]1C[C@@]23C[C@@]24CC[C@H](O[C@@H]2OC[C@@H](O)[C@H](O)[C@H]2O)C(C)(C)C4CCC3[C@]2(C)C[C@@H]3OC4(C[C@@H](C)[C@@H]3[C@@]12C)O[C@H](O)[C@]1(C)O[C@H]41 (some centres undefined) [euspeclibcmpd2415] 0.583
COC(=O)c1cc(-c2ccccc2)nc2ccccc12 1.89
O=C(OCc1cc([N+](=O)[O-])cc2c1OCOC2)C12CC3CC(CC(Br)(C3)C1)C2 1.38
O=C(O)/C=C/C(=O)O [euspeclibcmpd2444] -0.338
COc1ccc(/C=C/C(=O)O)cc1OC [euspeclibcmpd2368] -0.475
CC1(C)S[C@@H]2[C@H](N3C(=O)C(c4ccccc4)NC3(C)C)C(=O)N2C1C(=O)O (some centres undefined) [euspeclibcmpd2360] -0.502
O=C(O)c1ccccc1C(=O)Nc1ccc(S(=O)(=O)N=c2[nH]ccs2)cc1 [euspeclibcmpd427] 0.584
CCC1OC(=O)C(C)C(=O)C(C)[C@@H](OC2O[C@H](C)C[C@H](N(C)C)[C@H]2O)[C@](C)(OC)CC(C)C(=O)C(C)[C@@H]2N(CCCCn3cnc(-c4cccnc4)c3)C(=O)O[C@]12C (some centres undefined) [euspeclibcmpd733] -0.17
O=C(O)c1ccccc1Nc1ccccc1 [euspeclibcmpd1737] -0.16
O=C(O)C1CC(=O)C(O)C(O)C1 (centres undefined) [euspeclibcmpd2407] -0.321
O=C(O)CCCCCCCC(O)C(O)CCCCCCO (centres undefined) [euspeclibcmpd1577] -0.245
OC[C@H](O)C(O)[C@@H](O)CO [euspeclibcmpd2128] -0.222
CN(C)CC/C=C1/c2ccccc2COc2ccccc21 [euspeclibcmpd104] 1.4
O=C1OC(c2ccc(O)cc2)(c2ccc(O)cc2)c2ccccc21 [euspeclibcmpd234] 1.62
Cc1cc(=O)c(C(=O)NC(C(=O)NC2C(=O)N3C(C(=O)O)=C(CSc4nnnn4C)CSC23)c2ccc(O)cc2)c[nH]1 (centres undefined) [euspeclibcmpd2006] -0.441
C=C1CCC(c2cc(O)oc2O)C(=O)CCC2C1CC2(C)C (centres undefined) [euspeclibcmpd1822] -0.357
COC1C(=O)C(=O)c2c(cc3oc(C(C)=O)c(O)c3c2O)C1=O (centres undefined) [euspeclibcmpd1523] 0.196
CC1(C)C2CC[C@]3(C)C(C(=O)C=C4C5C[C@@](C)(C(=O)O)CC[C@]5(C)CC[C@]43C)[C@@]2(C)CC[C@@H]1O (some centres undefined) [euspeclibcmpd1147] -1.35
C#C[C@]1(O)CCC2C3CCC4=Cc5oncc5C[C@]4(C)C3CC[C@@]21C (stereo partly drawn) [euspeclibcmpd81] -0.371
COc1ccc([C@@H]2CC(=O)c3c(O)cc(O)cc3O2)cc1O [euspeclibcmpd1483] 0.0163
NC(COCc1ccccc1)C(=O)O (centres undefined) [euspeclibcmpd2285] -0.141
CCC[C@@H]1CC(C(=O)N[C@@H]([C@@H]2O[C@H](SC)[C@H](O)[C@@H](O)[C@H]2O)[C@H](C)Cl)N(C)C1 (some centres undefined) [euspeclibcmpd68] -0.322
CNC(C)[C@@H]1CC[C@@H](N)[C@@H](OC2[C@@H](N)C[C@@H](N)[C@H](OC3OC[C@](C)(O)[C@H](NC)[C@H]3O)[C@H]2O)O1 (some centres undefined) [euspeclibcmpd820] -0.00227
CN1CC(=O)N2C(Cc3c([nH]c4ccccc34)[C@H]2c2ccc3c(c2)OCO3)C1=O (stereo partly drawn) [euspeclibcmpd833] -0.451
CCCCCCCCCCCCCCC(C(=O)OC)C(O)(CC(=O)OC)C(=O)OC (centres undefined) [euspeclibcmpd2214] -0.435
C[C@H]1CC2C3CC=C4CC(=O)C=C[C@]4(C)[C@@]3(F)[C@@H](O)C[C@]2(C)[C@@]1(O)C(=O)COP(=O)(O)O (some centres undefined) [euspeclibcmpd2288] -0.294
OC[C@H]1O[C@@H](Oc2ccc(Cl)cc2)[C@H](O)[C@@H](O)[C@H]1O 1.18
C[C@]12CCC(OC(=O)c3ccccc3)CC1CCc1ccccc12 (some centres undefined) [euspeclibcmpd2434] 0.0569
CCCNCCCCCC[N+](C)(C)C [euspeclibcmpd616] 1.43
COCCN(Cc1ccccn1)C(=O)C1CCN(C)C(=O)C1 (centres undefined) 0.317
CCCC(=O)N=c1[nH]cnc2c1ncn2C1O[C@@H]2COP(=O)(O)O[C@H]2[C@H]1OC(=O)CCC (some centres undefined) [euspeclibcmpd1111] 0.97
C#CCCCCCCCCCCCc1ccco1 [euspeclibcmpd2261] -0.224
COC(=O)c1cc(OC)c(=O)c2c(OC)c(OC)ccc2c1 [euspeclibcmpd2293] -0.421
O=c1c2c3c(sc2nc(SCc2ccc(Cl)c(Cl)c2)n1-c1ccccc1)CCCC3 1.55
CONC(=O)c1cc(-c2ccccc2)nc2ccccc12 1.04
CCC(N)C12CC3CC(CC(C3)C1)C2 (centres undefined) 0.333
CC1(C)OC(=O)NC1=O [euspeclibcmpd99] 0.00531
CC(C)C1CCC(C(=O)NC(Cc2ccccc2)C(=O)O)CC1 (stereo not drawn) [euspeclibcmpd675] -0.338
COc1ccc(-c2coc3cc(OC)ccc3c2=O)cc1 [euspeclibcmpd2413] -0.165
O=C(O)c1cc(=O)c2ccccc2o1 [euspeclibcmpd1112] -0.193
COc1ccccc1N1CCN(CCCNc2cc(=O)n(C)c(=O)n2C)CC1 [euspeclibcmpd1121] -0.334
CCC1(CC)C(=O)CC=NC1=O [euspeclibcmpd1119] -0.354
O=Cc1ccccc1O[C@@H]1O[C@H](CO)[C@H](O)[C@@H](O)[C@H]1O [euspeclibcmpd1574] 0.476
C[C@]12C=CC(=O)CC1=CCC1C2C(=O)C[C@@]2(C)C1CC[C@]2(O)C(=O)CO (some centres undefined) [euspeclibcmpd243] -0.188
CC(C)(C)O[C@H]1C[C@@H](O)C1 1.93
CC(=O)C1(O)CCC2C3CC(C)=C4CC(=O)C=CC4(C)C3(F)C(O)CC21C (centres undefined) [euspeclibcmpd1970] -0.646
O=C(O)c1ccccc1OP(=O)(O)O [euspeclibcmpd1073] -0.579
COC(=O)C[C@H]1C(C)(C)C(=O)C2CC3=C(CC[C@]4(C)C3=CC(=O)O[C@H]4c3ccoc3)[C@@]1(C)C2=O [euspeclibcmpd1591] 0.352
CCCN(Cc1nnc(-c2cccs2)o1)C(=O)CSc1nnc(-c2cccs2)n1C1CC1 0.54
NS(=O)(=O)c1cc2c(cc1Cl)N=C(CSCc1ccccc1)NS2(=O)=O [euspeclibcmpd35] -0.327
NC(=O)NC(CC(=O)O)C(=O)O (centres undefined) 1.02
O=C(O)C1CC([C@H]2CCCCN2)CN2CCCCC12 (some centres undefined) [euspeclibcmpd1560] 0.315
CNCCCN1c2ccccc2CCc2ccccc21 [euspeclibcmpd86] 1.22
O=c1[nH]cnc2c1ncn2C1O[C@H](CO)[C@@H](O)[C@H]1O (some centres undefined) [euspeclibcmpd1256] -0.544
COc1ccc2c(c1)OCC(Cc1ccc(OC)c(OC(C)=O)c1)C2=O (stereo not drawn) [euspeclibcmpd1962] 1.39
CC(=O)O[C@]1(C(C)=O)CCC2C3CC(C)=C4CC(=O)CC[C@]4(C)C3CC[C@@]21C (some centres undefined) [euspeclibcmpd178] -0.198
CN1C(C(=O)N=c2cccc[nH]2)C(=O)c2sc(Cl)cc2S1(=O)=O (centres undefined) [euspeclibcmpd458] -0.432

Srxn1-GFP intensity median modified Z-score, active:
COc1ccc2[nH]c3cc(Cl)ccc3c(=Nc3cc(CN4CCCC4)c(O)c(CN4CCCC4)c3)c2n1 [euspeclibcmpd1080] 9.12
CCN(CC)CCOc1ccc2c(c1)C(=O)c1cc(OCCN(CC)CC)ccc1-2 [euspeclibcmpd940] 5.93
Cc1[nH]c(=O)c(C#N)cc1-c1ccncc1 [euspeclibcmpd1241] 2.87
C=C(CC)C(=O)c1ccc(OCC(=O)O)c(Cl)c1Cl [euspeclibcmpd119] 14
C=C[C@](C)(O)CC[C@@H]1[C@@]2(C)CCCC(C)(C)[C@@H]2CC[C@]1(C)O [euspeclibcmpd2213] 2.3
CC12CCC(=O)N1C(C(=O)NCCCNS(C)(=O)=O)CS2 (centres undefined) 2.02
Nc1ccc2cc3ccc(N)cc3nc2c1 [euspeclibcmpd1172] 35.6
CCN(CC)Cc1ccc(N=c2cc[nH]c3cc(Cl)ccc23)cc1O [euspeclibcmpd22] 3.72
COc1ccc(C(C)C(=O)c2ccc(O)cc2O)cc1 (centres undefined) [euspeclibcmpd1599] 3.33
C=C(NC(=O)C(C)=NC(=O)c1csc(C2=NC3c4csc(n4)C4NC(=O)c5csc(n5)C(C(C)(O)C(C)O)NC(=O)C5CSC(=N5)C(=CC)NC(=O)C(C(C)O)NC(=O)c5csc(n5)C3(CC2)NC(=O)C(C)NC(=O)/C(C)=N/C(=O)C(C)NC(=O)C(C(C)CC)NC2C=Cc3c(C(C)O)cc(nc3C2O)C(=O)OC4C)n1)C(N)=O (centres undefined) [euspeclibcmpd703] 19.1
O=C1C=CC(=C(c2ccc(O)cc2)c2ccc(O)cc2)C=C1 [euspeclibcmpd1770] 19.5
Cc1cc2nc3ccc(N(C)C)cc3[s+]c2cc1N [euspeclibcmpd1030] 9
O=c1c(-c2ccc(O)cc2)coc2cc(O)cc(O)c12 [euspeclibcmpd1252] 7.05
CN(C)N=Nc1[nH]cnc1C(N)=O [euspeclibcmpd80] 60.7
CCc1oc2ccccc2c1C(=O)c1cc(Br)c(O)c(Br)c1 [euspeclibcmpd888] 2.7
CC(C)=CCC/C(C)=C/CO [euspeclibcmpd1453] 2.94
